Inconclusive results are not listed. Values without a mark were called inactive. Active and inactive are the calls of the source. The call rests on the fitted dose curve; in most records, active means well fitted activation curve with a large enough effect in the repeat runs; inconclusive means weak or mixed curves; inactive means flat fitted curve, though single readings scatter.
Experiment: A CellTox Green Cytotoxicity Assay to monitor cytotoxicity in HepG2 cells - 16 hour (AID 1224876); further: nearly all actives have a fitted effect of over 45% in size
Conditions: CellTox Green fluorescence; series mostly up to 76.8 µM; cytotoxicity increase: at the top concentration
Excerpt: National Center for Advancing Translational Sciences [NCATS]
NIH Chemical Genomics Center [NCGC]
U.S. Environmental Protection Agency [EPA]
National Institutes of Environmental Health Sciences [NIEHS]
National Toxicology Program [NTP]
Cell-based models are critical for drug discovery. Determining the natural cytotoxic effects resulting from test compounds is an essential research activity. A CellTox Green Cytotoxicity Assay to monitor cytotoxicity in real time of continues cell culture during 40 hours of the compound treatment was used to screen Tox21 10K library compounds in HepG2 cells. CellTox Green Cytotoxicity Assay is a nonlytic, homogeneous, biofluorescent method to measure cytotoxicity in cell culture after experimental manipulation. The assay system uses a proprietary asymmetric cyanine dye that is excluded from viable cells but preferentially stains the dead cell's DNA. […] Viable cells produce no appreciable increases in fluorescence. Therefore, the fluorescence signal produced by the binding interaction with dead cell DNA is proportional to cytotoxicity.
The mixture of HepG2 cell suspension and reagents were dispensed at 600cells/6 ul/well in 1536-well tissue culture treated black solid bottom plates using a Multidrop dispenser. After the assay plates were incubated at a 37 C/5% CO2 incubator for 5 hours, 23 nL of compounds dissolved in DMSO, positive and negative controls was transferred to the assay plate by a pintool work station. The plates were incubated at 37 C for 40 hours. The fluorescence intensity were measured at 0h, 8h, 16h, 24h, 32h and 40h time points using ViewLux plate reader during compound treatment.
With `CCN(CC)CC(=O)Nc1c(C)cccc1C(=O)OC` the “cytotoxicity increase” value was -4.5% [at 35.3 µM]. With `CN1C(CSCC(F)(F)F)Nc2cc(Cl)c(S(N)(=O)=O)cc2S1(=O)=O` (stereo not given) the “cytotoxicity increase” value was -11% [at 35.3 µM]. For `CCCCCc1ccco1`, the “cytotoxicity increase” value was -4.49% [at 35.3 µM]. In the case of `SCCc1cnccn1`, the “cytotoxicity increase” value is reported as -4.14%. For `CCc1ccc(C)cc1`, the “cytotoxicity increase” value was -7.95%. In the case of `CCCCCCCC(=O)Oc1c(Br)cc(C#N)cc1Br`, the “cytotoxicity increase” value is reported as -0.0635%. `CCCCCCCCCCCCCOC(=O)CCSCCC(=O)OCCCCCCCCCCCCC` showed a cytotoxicity increase of -0.0072% [at 15.8 µM]. With `CCSC(=O)N(CC)CC` the “cytotoxicity increase” value was -10%. In the case of `CC(O)Cn1cnc2c1c(=O)n(C)c(=O)n2C` (stereo not given), the “cytotoxicity increase” value is reported as -8.84% [at 35.3 µM]. For `CCCCCCCCCCCCCC(=O)OCC(O)CO` (stereo not given), the “cytotoxicity increase” value was -9.06%. In the case of `[Cl][Nd]([Cl])[Cl]`, the “cytotoxicity increase” value is reported as -19.9%. For `Cc1cc([N+](=O)[O-])ccc1N`, the “cytotoxicity increase” value was -13.2%. For `C/C(C=O)=C\c1ccccc1`, the “cytotoxicity increase” value was -0.164%. In the case of `O=C1NC(=O)c2cccc3cccc1c23`, the “cytotoxicity increase” value is reported as -13.2%. In the case of `CCO[Si](C)(CCCOCC1CO1)OCC` (stereo not given), the “cytotoxicity increase” value is reported as -2.89%. With `CC(C)CC(O)CC(C)C` the “cytotoxicity increase” value was 4.55%. In the case of `C=CC(=O)NC(C)C`, the “cytotoxicity increase” value is reported as -0.57%. With `CC[C@H]1OC(=O)[C@H](C)[C@@H](O[C@H]2C[C@@](C)(OC)[C@@H](O)[C@H](C)O2)[C@H](C)[C@@H](O[C@@H]2O[C@H](C)C[C@H](N(C)C)[C@H]2O)[C@](C)(O)C[C@@H](C)/C(=N\OCOCCOC)[C@H](C)[C@@H](O)[C@]1(C)O` the “cytotoxicity increase” value was 5.21% [at 35.3 µM]. With `Cc1ccc(Nc2c(F)cccc2Cl)c(CC(=O)O)c1` the “cytotoxicity increase” value was 3.74% [at 35.3 µM]. In the case of `Cc1ccc2c(c1[N+](=O)[O-])C(=O)c1ccccc1C2=O`, the “cytotoxicity increase” value is reported as 0.315% [at 35.3 µM]. With `CSSc1ccoc1C` the “cytotoxicity increase” value was -9.85%. With `COc1cc(OC)c2ccc(=O)oc2c1` the “cytotoxicity increase” value was -5.9%. For `CC(C)c1ccc(C(=O)N=C(N)N)cc1S(C)(=O)=O`, the “cytotoxicity increase” value was -1.87% [at 35.3 µM]. For `Cc1ccc2nc(N)[nH]c(=O)c2c1Sc1ccncc1`, the “cytotoxicity increase” value was -1.88% [at 35.3 µM]. For `CC(CCc1ccc(O)cc1)NCCc1ccc(O)c(O)c1` (stereo not given), the “cytotoxicity increase” value was -14% [at 35.3 µM]. With `CCC(C)(C)C(=O)O` the “cytotoxicity increase” value was -2.39%. With `CCN(CC)c1ccc(C(=C2C=CC(=[N+](CC)CC)C=C2)c2ccc(S(=O)(=O)O)cc2S(=O)(=O)[O-])cc1` the “cytotoxicity increase” value was -16.2%. With `CCCCC[C@H](O)/C=C/[C@H]1[C@H](O)CC(=O)[C@@H]1C/C=C\CCCC(=O)O` the “cytotoxicity increase” value was 10.3% [at 35.3 µM]. In the case of `CC(C)C(O)C(C)(C)CO` (stereo not given), the “cytotoxicity increase” value is reported as -9.62%. With `CC(=O)OCC(C)C` the “cytotoxicity increase” value was 0.4%. With `CCCCCCC(O)CCOC(C)=O` (stereo not given) the “cytotoxicity increase” value was 7.62% [at 200 µM]. With `COC(OC)OC` the “cytotoxicity increase” value was -2.05%. With `C=C(C)c1ccccc1` the “cytotoxicity increase” value was -6.96%. In the case of `COC(CC(C)CCCC(C)(C)O)OC` (stereo not given), the “cytotoxicity increase” value is reported as -7.74%. With `O=C(O)CCC(=O)OC[C@@H](NC(=O)C(Cl)Cl)[C@H](O)c1ccc([N+](=O)[O-])cc1` the Potency was 9.52 µM (active). For `CC(C)COC(=O)c1ccc(O)cc1`, the “cytotoxicity increase” value was 22.3%. In the case of `c1ccc(CNc2ncnc3c2ncn3C2CCCCO2)cc1` (stereo not given), the “cytotoxicity increase” value is reported as -1.65%. In the case of `COc1ccc(/C=C/C(=O)c2ccc(OC)cc2OC)cc1`, the “cytotoxicity increase” value is reported as 4.81% [at 35.3 µM]. In the case of `CCNc1nc(N)nc(Cl)n1`, the “cytotoxicity increase” value is reported as -8.96%. For `CC(C)C1CCC(C(=O)N[C@H](Cc2ccccc2)C(=O)O)CC1` (stereo not given in full), the “cytotoxicity increase” value was 11.6% [at 35.3 µM].
On the % scale 0 is the no-effect control and ±100 the full control effect; potency means the concentration at half of the fitted maximal effect.
